In the library only some 6.9% were active in any assay of this set; here they are far more common.
MPTP block: mitochondrial permeability transition pore inhibitors, primary screen, biochemical, isolated mouse mitochondria, absorbance; Ca2+ swelling absorbance, 30 min; inhibition, % at 10 µM; actives 1.4% (n = 360,000);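 active = inhibition of 50% or more, scaled per plate between neutral and stimulator controls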
GRIN3A LBD mod: binders of NR3A ligand-binding domain, primary screen, biophysical, differential scanning fluorimetry, uHTS | Glutamate receptor ionotropic, NMDA 3A (GRIN3A) ligand-binding domain | NR3A LBD differential scanning fluorimetry, Tm shift; 0% = protein alone, 100% = glycine-bound protein | Tm shift relative to glycine control, % at 25 µM | actives 2.5% (n = 340,000) | AID 1259313, 2017;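 active = melting temperature shift of at least 10% of the positive control shift, at one fixed dose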
CSC inhib: cancer stem cell viability inhibitors, primary screen, luminescence | cancer stem cell-like cells viability | inhibition, % at 7.5 µM | actives 1.1% (n = 300,000); in the data active = inhibition above about 75%; inconclusive = no clear call, values can overlap the other calls; tested in HMLE shEcad cells
SKKanGAS inh: S. pyogenes SKKanGAS growth inhibitors in kanamycin, primary screen, streptokinase expression inhibitor project, SKKanGAS strain, BacTiter-Glo luminescence. inhibition, % at 7.5 µM. 6 h. actives 1.3% (n = 300,000);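 active = mean replicate score, as percent of positive control median, at least 50; inconclusive = mean below 50 but one replicate at or above 50; inactive = mean and every replicate below 50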;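 note: strain carries kanamycin resistance gene driven by streptokinase promoter and grows in 40 µg/ml kanamycin; loss of luminescence reflects streptokinase promoter inhibition or plain growth inhibition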
Mdm2-MdmX inh: inhibitors of human Mdm2-MdmX association, primary screen, cell-based, luminescence, split luciferase, SaOS-2, uHTS | SaOS-2 split-luciferase Mdm2/MdmX complementation | inhibition, % at 8 µM | actives 3% (n = 330,000) | AID 485346, 2010 | Protein Mdm4 (Homo sapiens) + E3 ubiquitin-protein ligase Mdm2 (Homo sapiens), …;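 active = inhibition of at least 50% at 8 µM in the primary screen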
Target sequence (O15151 whole entry, looked up): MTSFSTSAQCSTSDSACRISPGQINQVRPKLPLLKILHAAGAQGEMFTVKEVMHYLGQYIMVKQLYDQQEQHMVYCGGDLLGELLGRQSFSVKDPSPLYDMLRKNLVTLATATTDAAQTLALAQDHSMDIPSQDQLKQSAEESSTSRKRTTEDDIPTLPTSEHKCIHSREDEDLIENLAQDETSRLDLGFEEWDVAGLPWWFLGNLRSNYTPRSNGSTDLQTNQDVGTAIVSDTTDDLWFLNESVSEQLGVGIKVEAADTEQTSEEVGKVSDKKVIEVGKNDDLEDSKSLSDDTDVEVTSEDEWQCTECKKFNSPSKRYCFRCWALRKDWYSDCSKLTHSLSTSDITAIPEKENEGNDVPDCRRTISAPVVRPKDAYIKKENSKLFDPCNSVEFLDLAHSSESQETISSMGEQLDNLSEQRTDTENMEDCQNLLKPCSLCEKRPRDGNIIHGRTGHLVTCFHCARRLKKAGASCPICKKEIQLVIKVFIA
Target sequence (Q00987 whole entry, looked up): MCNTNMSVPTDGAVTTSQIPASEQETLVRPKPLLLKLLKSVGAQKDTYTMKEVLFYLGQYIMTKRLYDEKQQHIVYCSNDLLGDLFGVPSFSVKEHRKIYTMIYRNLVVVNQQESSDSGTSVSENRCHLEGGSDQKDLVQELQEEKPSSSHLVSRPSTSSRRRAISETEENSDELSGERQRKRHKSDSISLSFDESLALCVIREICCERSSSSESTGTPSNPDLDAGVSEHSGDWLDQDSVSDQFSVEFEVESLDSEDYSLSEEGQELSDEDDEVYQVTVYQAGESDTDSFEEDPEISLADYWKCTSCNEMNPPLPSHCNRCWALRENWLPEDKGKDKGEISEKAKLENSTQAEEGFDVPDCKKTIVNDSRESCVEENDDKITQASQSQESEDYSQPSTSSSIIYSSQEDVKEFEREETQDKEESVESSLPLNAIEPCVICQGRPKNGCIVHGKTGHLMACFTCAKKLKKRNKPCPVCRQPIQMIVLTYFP
Beta apoptosis: inhibitors of cytokine-induced beta cell apoptosis, primary screen, luminescence. INS-1E cytokine-induced death, ATP luminescence, 48 h; percent of positive-control rescue, neutral wells zero. protection from apoptosis, % (no concentration beside the values). actives 0.8% (n = 300,000). AID 435005, 2010;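 active = Every replicate reaches about 75%, or at least half do and their mean reaches it too, limit read from the data; inconclusive = At least half of replicates reach the limit but their mean does not; inactive = Under half of replicates reach the limit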;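 note: higher means more ATP so stronger rescue from cytokine killing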
Mdm2 MdmX conf: Mdm2-MdmX complex disruptors, retested hits, confirmation, luminescence, single concentration; shares compounds with Mdm2-MdmX inh; Mdm2-MdmX binding, luminescent assay; inhibition, % at 8 µM; actives 55% (n = 10,000); in the data active = inhibition above about 40%
FLuc counter: full-length luciferase signal inhibition, confirmation, counter-screen for Mdm2/MdmX interaction inhibitor project, cell-based, single concentration, SaOS-2 | SaOS-2 full-length luciferase counterscreen, luminescence | inhibition, % at 8 µM | actives 77% (n = 6,200) | shares compounds with Mdm2-MdmX inh;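 active = mean inhibition at 8 µM reaching about 37%, which flags the compound as non-specific, limit read from the data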;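 note: p53-null SaOS-2 cells with luciferase driven by a doxycycline-inducible promoter; compound on cells about two nights before reading with doxycycline added after day one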
A number is an active result; 0 = inactive; ? = inconclusive; - = no result given.

SMILES	MPTP block	GRIN3A LBD mod	CSC inhib	SKKanGAS inh	Mdm2-MdmX inh	Beta apoptosis	Mdm2 MdmX conf	FLuc counter
CN1OC[C@@H]2CN(Cc3ccccc3)[C@H](c3cccc(-c4ccc(C#N)cc4)c3)C[C@@H]21	0	0	-	-	-	-	-	-
Cc1cc(C)c(NC(=O)COC(=O)C2CCN(c3ccc(C(F)(F)F)cn3)CC2)c(Cl)c1	0	0	-	0	0	0	-	-
CCOc1cc(/C=N/NC(=O)Cn2nc([N+](=O)[O-])cc2C)cc(Br)c1OCc1ccccc1C	0	13	0	0	52	0	47	87
O=C(OCc1ccc(Br)cc1)c1cc([N+](=O)[O-])ccc1N1CCOCC1	0	-	-	-	-	-	-	-
CCC(=O)Nc1cccc(C(=O)/C=C/c2cc(Br)ccc2OC)c1	0	0	0	0	97.1	0	80.0	58.9
CC1(C)C(=O)Nc2ccccc2N1C(=O)Cn1ncc(Cl)c(Cl)c1=O	0	0	?	0	100.4	0	91.2	39.9
CC1CCN(S(=O)(=O)c2ccc(C(=O)N3CCCC3C(=O)O)cc2)CC1 (stereo not given)	0	0	0	-	0	0	-	-
Clc1cccc(Cl)c1Cn1cnc2c(N3CCCCCC3)ncnc21	0	0	0	0	79	0	0	-
COc1ccc(C(=O)NCC(=O)OCC(=O)NC2CCCCCC2)cc1OC	0	0	0	-	0	0	-	-
O=C(COC(=O)/C=C/c1ccc(C(F)(F)F)cc1)NCc1ccco1	0	0	-	0	0	0	-	-
COc1ccc(NC(=O)NCc2ccc3c(c2)OCO3)cc1OC	0	0	0	0	0	0	-	-
COc1ccc(N2CCN(C(=O)CCc3ccc(S(=O)(=O)NC(C)(C)C)cc3)CC2)cc1	0	0	0	0	0	0	-	-
CCCOc1ccc(/C=N/Nc2cc(N3CCOCC3)ncn2)c(O)c1	0	0	97.6	0	73.2	91.3	80.8	0
O=C(COC(=O)/C=C/c1cccs1)Nc1cccc(S(=O)(=O)N2CCCC2)c1	0	0	0	0	0	-	-	-
COc1ccc(COc2cc(-c3cccc(OC)c3)nc3ccc(N)cc23)cc1	0	0	0	0	59.5	0	51.4	119.9
COC(=O)c1ccccc1NC(=S)NC(NC(=O)COc1ccccc1)C(Cl)(Cl)Cl (stereo not given)	0	0	0	0	0	0	-	-
C=CCN=c1scc(-c2ccccc2)n1/N=C/c1ccccn1	0	0	0	0	79.1	0	63.9	42.2
O=C(Cc1csc(Nc2nc(=S)[nH]c3ccccc23)n1)NCc1ccccc1Cl	0	0	-	0	92.3	0	0	-
COc1cccc(/C=N/NC(=O)CNC(=O)COc2cccc(C)c2)c1O	0	0	0	0	54	0	47	45
O=C(COc1ccc(/C=N/NC(=O)c2cc3ccccc3o2)cc1Br)Nc1ccccc1	0	0	99	0	95	0	0	-
CN(C)c1ccc(N=Nc2ccc(C(=O)O)cc2)cc1	0	-	0	0	0	0	-	-
O=C(NCCc1ccccc1)c1ccccc1C(=O)NCCc1ccccc1	0	0	0	0	0	0	-	-
N#Cc1c(N)nc(-c2ccccc2)nc1-c1ccccc1	0	10.0	0	0	56.2	0	0	-
CCOC(=O)c1c(NC(=O)C2=C(C)NC(=S)NC2c2ccc(CC)cc2)sc(C)c1C (stereo not given)	-	-	0	0	64	0	0	-
CCOC(=O)c1c(NC(=O)C[n+]2ccccc2)sc2c1CCCC2	0	0	0	0	0	0	-	-
SMILES	MPTP block	GRIN3A LBD mod	CSC inhib	SKKanGAS inh	Mdm2-MdmX inh	Beta apoptosis	Mdm2 MdmX conf	FLuc counter
CCN1CCN(S(=O)(=O)c2ccc(Cl)c(C(=O)NC(C)c3ccccc3Cl)c2)CC1 (stereo not given)	0	0	0	0	0	0	-	-
CCc1ccccc1NC(=S)N=Nc1c(O)n(C)c2ccc(S(=O)(=O)N3CCOCC3)cc12	0	0	0	0	52	-	60	53
COC(=O)c1[nH]c2ccc(C)cc2c1NC(=O)C(C)N1CCN(C2CCCCC2)CC1 (stereo not given)	0	0	0	0	53.4	0	0	-
O=c1c(Cl)nc2cc(Cl)ccc2n1CCNc1ncc(C(F)(F)F)cc1Cl	0	0	0	0	97	0	43	0
C=CCOc1ccccc1CNc1ccc2c(c1)OCCO2	0	0	0	0	64	0	65	69
CCCn1c(N)c(C(=O)CSc2nc3ccccc3c(=O)n2Cc2ccccc2)c(=O)[nH]c1=O	0	0	0	0	0	0	-	-
O=C(O)c1cccc(COc2ccccc2Cl)c1	0	0	0	0	69	0	69	50
COC(=O)[C@@]1(Cc2ccccc2)[C@H]2C(=O)N(Cc3ccccc3)C(=O)[C@H]2[C@H]2CN=C(SCc3ccc(C#N)cc3)N21	0	0	-	-	90.9	-	94.7	0
O=C(Nc1ccc(S(=O)(=O)Nc2nccs2)cc1)c1ccc(N2C(=O)c3ccccc3C2=O)cc1	0	0	0	0	0	0	-	-
O=C(Nc1ccccc1)Nc1nc(-c2ccc(Cl)cc2)cs1	0	0	0	0	0	0	-	-
Clc1ccc(Cn2ncc3c(NCc4ccco4)ncnc32)c(Cl)c1	-	0	0	0	74	0	66	0
COc1ccc(Sc2ccc(-c3nc4cnccn4c3NC3CCCCC3)cc2OC)cc1	0	0	104.2	-	85.2	0	0	-
CCOc1ccc(N2Cc3ccccc3C2)cc1	0	0	0	0	0	0	-	-
COc1ccc(OCc2cccc(C(=O)Nc3cc(C)on3)c2)cc1	0	0	0	0	0	0	0	-
COc1cc2c(cc1OC)C(Cc1ccc(O)c(Oc3ccc(C[C@H]4c5cc(OC)c(OC)cc5CCN4C)cc3)c1)N(C)CC2 (stereo not given in full)	-	-	0	-	72	0	0	-
Cc1ccc(NC(=O)C(c2ccccc2)C2CCCC2)cc1 (stereo not given)	0	0	-	0	-	-	-	-
Cc1cccnc1NCc1ccc(O)c2ncccc12	0	0	0	66.6	57.0	-	0	-
